The text below walks through data of PubChem BioAssay (Tox21).

Where “and” joins values, the source holds several entries; their conditions need not be identical. Equal values may be shown once. Results filed as inconclusive are left out. A call without a number means that no potency is given here. More than one record can exist for a structure, and the calls need not agree. Calls of active or inactive are those of the source. Unless noted, calls come from the whole dose curve.

The nature of one assay: qHTS assay to identify small molecule agonists of the hypoxia (HIF-1) signaling pathway - cell viability counter screen (AID 1224844). Note: nearly all actives have a fitted effect of over 50% in size. Note: potency is the fitted concentration of half-maximal effect. The following applies: HRE-bla ME-180 viability, CellTiter-Glo luminescence, 17 h; series mostly up to 76.8 µM; activity change, negative = cytotoxicity: at the top concentration. Summed up: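 Viability counter screen: HRE-bla ME-180 cells plated 5 hrs before compound addition, treated 17 hrs at 37C and 5% CO2, then CellTiter-Glo added after the FRET reporter read; luminescence after 30 min.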
On the technique in general: Quantitative high-throughput screening tests each substance at several concentrations.
For `OC[C@H]1O[C@@H]2O[C@H]3[C@H](O)[C@@H](O)[C@@H](O[C@H]4[C@H](O)[C@@H](O)[C@@H](O[C@H]5[C@H](O)[C@@H](O)[C@@H](O[C@H]6[C@H](O)[C@@H](O)[C@@H](O[C@H]7[C@H](O)[C@@H](O)[C@@H](O[C@H]8[C@H](O)[C@@H](O)[C@@H](O[C@H]1[C@H](O)[C@H]2O)O[C@@H]8CO)O[C@@H]7CO)O[C@@H]6CO)O[C@@H]5CO)O[C@@H]4CO)O[C@@H]3CO`, the Potency result was “inactive”.

In the case of `O=[N+]([O-])c1ccc2c(c1)Cc1ccccc1-2`, the “activity change, negative = cytotoxicity” value is -1.02% (inactive).

Consider `O=c1oc(=O)c2cc3c(=O)oc(=O)c3cc12`, for which the Potency result was “inactive”. On the same count and under the same terms, with `Cc1c(OCC(F)(F)F)ccnc1CS(=O)c1nc2ccccc2[nH]1` (configuration not stated) the entry was “inactive”; with `Nc1ncn([C@@H]2O[C@H](CO)[C@@H](O)[C@H]2O)c(=O)n1`, 13.8 µM (active). On to `CC(C)OC(=O)C(C)(C)Oc1ccc(C(=O)c2ccc(Cl)cc2)cc1`, for which the Potency entry is “inactive”.

Regarding `Cc1ccc2c(n1)Oc1ccc(C(C)C(=O)OCC(=O)N(C)C)cc1C2` (configuration not stated), the Potency entry was “inactive”. Same read-out and setting: with `Brc1cc(Oc2cc(Br)c(Br)c(Br)c2Br)c(Br)c(Br)c1Br` the figure was 49.2 µM (active) and inactive; with `CCCCC(CC)COP(=O)(OCC(CC)CCCC)OCC(CC)CCCC` (configuration not stated), “inactive”; with `CCOC(=O)C(C#N)=C(c1ccccc1)c1ccccc1`, “inactive”. Still for that read-out and setting: with `CC(C(=O)O)c1cccc(C(=O)c2ccccc2)c1` (configuration not stated) the entry was “inactive”; with `CCC(C)CO` (configuration not stated), “inactive”. Same read-out and setting: for `O=C1OC2(c3cc(Br)c(O)c(Br)c3Oc3c2cc(Br)c(O)c3Br)c2c(Cl)c(Cl)c(Cl)c(Cl)c21` the value was 19.5 µM (active) and 29.7 µM (active); for `C[C@]12CC[C@H]3[C@@H](CCC4=CC(=O)CC[C@@]43C)[C@@H]1CC[C@@H]2C(=O)CO`, “inactive”. Take `Nc1ncnc2nc[nH]c12`: the Potency entry was “inactive”.

With `CC(C)OB(OC(C)C)OC(C)C`, the Potency result is “inactive”. Still for that read-out and setting: for `Clc1nc(Cl)c(Cl)c(Cl)c1Cl` the value was “inactive”; for `O=C(c1ccccc1)c1ccccc1O`, “inactive”; for `CCCCC(CC)COC(=O)c1ccc(N(C)C)cc1` (configuration not stated), “inactive”.

For `CC1=CC2C3CC(C=C3C)C2C1` (configuration not stated), the Potency result is “inactive”. Regarding `COC(=O)C1=C(C)NC(C)=C(C(=O)OCCN(C)Cc2ccccc2)C1c1cccc([N+](=O)[O-])c1` (configuration not stated), the “activity change, negative = cytotoxicity” value was -6.2% [at 35.3 µM] (inactive). As for `CC(=O)Oc1ccccc1C(=O)Nc1ncc([N+](=O)[O-])s1`, the Potency result is “inactive”. The same measure, in the same setting: for `c1ccc2cc(Nc3ccc(Nc4ccc5ccccc5c4)cc3)ccc2c1` the value was “inactive”. On the same count and under the same terms, with `CCCCc1oc2ccccc2c1C(=O)c1cc(I)c(OCCN(CC)CC)c(I)c1` the figure was 27.8 µM (active) and 21.3 µM (active); with `Cc1ccc(C)c(O)c1C`, “inactive”.

Consider `CC(C)Oc1ccc2c(=O)c(-c3ccccc3)coc2c1`, for which the Potency entry is “inactive”. On the same count and under the same terms, with `OC(CCl)CCl` the entry was “inactive”.

A further assay in a line: qHTS assay to identify small molecule agonists of H2AX (AID 1224845; active = well fitted activation curve with a large enough effect in the signal ratio in the repeat runs, not every such curve was filed as active; the % refers to the signal ratio). The settings on record: CHO-K1 phospho-H2AX Ser139 HTRF, 3 h; series mostly up to 154 µM; activation (H2AX phosphorylation): at the top concentration. Put shortly: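 Wild-type CHO-K1 cells, plated overnight, exposed 3hr at 37C to 15 concentrations (0.76% DMSO final). Lysed, then HTRF anti-pH2AX (S139) cryptate and anti-H2AX-d2 antibodies, 24 hr room temperature; 665/620 nm emission read.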
Regarding `OC[C@H]1O[C@@H]2O[C@H]3[C@H](O)[C@@H](O)[C@@H](O[C@H]4[C@H](O)[C@@H](O)[C@@H](O[C@H]5[C@H](O)[C@@H](O)[C@@H](O[C@H]6[C@H](O)[C@@H](O)[C@@H](O[C@H]7[C@H](O)[C@@H](O)[C@@H](O[C@H]8[C@H](O)[C@@H](O)[C@@H](O[C@H]1[C@H](O)[C@H]2O)O[C@@H]8CO)O[C@@H]7CO)O[C@@H]6CO)O[C@@H]5CO)O[C@@H]4CO)O[C@@H]3CO`, the outcome was inactive. Same read-out and setting: for `CCCCC(CC)COCC1CO1` (configuration not stated) the value was “inactive”. Still for that read-out and setting: with `Cc1cccc(C(=O)O)c1` the entry was “inactive”. In the case of `CCCCC/C=C/C=C/C=O`, the “activation (H2AX phosphorylation)” value is -0.39% (inactive). With `O=c1oc(=O)c2cc3c(=O)oc(=O)c3cc12`, the compound was classed as inactive.

For the compound `Cc1c(OCC(F)(F)F)ccnc1CS(=O)c1nc2ccccc2[nH]1` (configuration not stated), the compound was classed as inactive. Same read-out and setting: for `CCC(C)c1ccccc1O` (configuration not stated) the value was “inactive”. Same read-out and setting: with `Nc1ncn([C@@H]2O[C@H](CO)[C@@H](O)[C@H]2O)c(=O)n1` the entry was “inactive”. Same read-out and setting: with `CC(C)OC(=O)C(C)(C)Oc1ccc(C(=O)c2ccc(Cl)cc2)cc1` the entry was “inactive”; with `Cc1ccc2c(n1)Oc1ccc(C(C)C(=O)OCC(=O)N(C)C)cc1C2` (configuration not stated), “inactive”; with `CCCCOCCOCCOCCO`, “inactive”.

Take `CCCCC(CC)COP(=O)(OCC(CC)CCCC)OCC(CC)CCCC` (configuration not stated): the result was inactive.

On to `CCOC(=O)C(C#N)=C(c1ccccc1)c1ccccc1`, for which the compound was called inactive. On the same count and under the same terms, for `CC(C(=O)O)c1cccc(C(=O)c2ccccc2)c1` (configuration not stated) the value was “inactive”; for `CCC(C)CO` (configuration not stated), “inactive”; for `CC(CCC(=O)O)(c1ccc(O)cc1)c1ccc(O)cc1`, “inactive”.

In the case of `C[C@]12CC[C@H]3[C@@H](CCC4=CC(=O)CC[C@@]43C)[C@@H]1CC[C@@H]2C(=O)CO`, the result was inactive.

In the case of `Nc1ncnc2nc[nH]c12`, the call was inactive.

`CC(C)OB(OC(C)C)OC(C)C`: the result was inactive. With `C#C[C@]1(O)CC[C@H]2[C@@H]3CCc4cc(OC)ccc4[C@H]3CC[C@@]21C`, the “activation (H2AX phosphorylation)” value is -1.89% (inactive).

As for `Clc1nc(Cl)c(Cl)c(Cl)c1Cl`, the “activation (H2AX phosphorylation)” value is 0.449% (inactive). With `CCCC(=O)O`, the compound was called inactive. On the same count and under the same terms, with `c1cc(-c2ccncc2)ccn1` the entry was “inactive”; with `C=C(C)C(=O)OCCOC(=O)C(=C)C`, “inactive”; with `O=C(c1ccccc1)c1ccccc1O`, “inactive”. Same read-out and setting: for `CCCCC(CC)COC(=O)c1ccc(N(C)C)cc1` (configuration not stated) the value was “inactive”.

For the compound `CC1=CC2C3CC(C=C3C)C2C1` (configuration not stated), the call was inactive.

Regarding `COC(=O)C1=C(C)NC(C)=C(C(=O)OCCN(C)Cc2ccccc2)C1c1cccc([N+](=O)[O-])c1` (configuration not stated), the “activation (H2AX phosphorylation)” value was 0.0867% [at 70.9 µM] (inactive). As to `CC(=O)Oc1ccccc1C(=O)Nc1ncc([N+](=O)[O-])s1`, the “activation (H2AX phosphorylation)” value is 7.92% (inactive). Turning to `c1ccc2cc(Nc3ccc(Nc4ccc5ccccc5c4)cc3)ccc2c1`, the compound was classed as inactive. On the same count and under the same terms, with `Cc1ccc(C)c(O)c1C` the entry was “inactive”. As for `CC(C)Oc1ccc2c(=O)c(-c3ccccc3)coc2c1`, the outcome was inactive.

Regarding `OC(CCl)CCl`, the compound was classed as inactive. With `Cn1cnc([N+](=O)[O-])c1Sc1ncnc2nc[nH]c12`, the “activation (H2AX phosphorylation)” value is -0.0728% [at 70.9 µM] (inactive). Take `O=C(/C=C/c1ccccc1)OCc1ccccc1`: the outcome was inactive.
